Results from PubChem BioAssay (NCATS).
Records with an inconclusive call do not appear. Activity calls are given as the source filed them. Calls come from the whole dose curve.

Biological target: Cytochrome P450 1A2 (Homo sapiens) (UniProt P05177)
Experiment: p450-cyp1a2 (AID 410);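 for activity change, negative = inhibition: -100% = full effect of reference inhibitor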
Conditions: recombinant CYP1A2, luciferin-ME demethylation, luminescence; series mostly up to 25.6 µM; activity change, negative = inhibition: at the top concentration
Outline: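 Luminescent demethylation readout: Luciferin-ME (100uM, equal to Km) turned over by 20nM CYP1A2 for 60 min at room temperature after NADPH regeneration addition, following 10 min compound preincubation. Normalization used 57 uM furafylline as full inhibition.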
Potency is the fitted concentration of half-maximal effect.

Cytochrome P450 1A2 (Homo sapiens), sequence (P05177 whole entry, looked up): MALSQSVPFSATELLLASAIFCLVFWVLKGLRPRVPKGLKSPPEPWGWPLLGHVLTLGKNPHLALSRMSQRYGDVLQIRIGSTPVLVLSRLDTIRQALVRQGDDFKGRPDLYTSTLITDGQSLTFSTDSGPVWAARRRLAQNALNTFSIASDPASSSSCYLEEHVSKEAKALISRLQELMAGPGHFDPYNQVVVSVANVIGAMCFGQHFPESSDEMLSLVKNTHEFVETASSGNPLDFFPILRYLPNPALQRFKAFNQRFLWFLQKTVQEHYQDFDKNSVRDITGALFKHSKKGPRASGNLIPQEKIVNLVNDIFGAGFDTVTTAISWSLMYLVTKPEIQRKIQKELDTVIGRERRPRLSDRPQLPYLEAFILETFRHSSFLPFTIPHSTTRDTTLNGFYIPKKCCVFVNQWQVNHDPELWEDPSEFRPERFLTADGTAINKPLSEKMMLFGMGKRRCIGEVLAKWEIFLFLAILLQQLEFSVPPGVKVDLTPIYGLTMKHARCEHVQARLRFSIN

| SMILES | Potency | activity change, negative = inhibition |
| --- | --- | --- |
| Cc1c(NC(C)C)c(=O)n(-c2ccccc2)n1C | 0.0398 µM (active) |  |
| NCc1ccc(S(N)(=O)=O)cc1 |  | -4.4% (inactive) |
| CCc1cccc(CC)c1NC(=O)CN(CC(=O)O)CC(=O)O |  | -9.7% (inactive) |
| CN/C(=C\[N+](=O)[O-])NCCSCc1csc(CN(C)C)n1 |  | -4.8% (inactive) |
| C[C@@H]1CCC[C@H](C)N1 |  | 0.2% (inactive) |
| O=C(O)c1ccccc1OP(=O)(O)O |  | -1.7% (inactive) |
| CCN(CC)CCOC(=O)C(c1ccccc1)c1ccccc1 | 5.01 µM (active) |  |
| Cn1c(=O)c2c(ncn2CCO)n(C)c1=O |  | -8.8% (inactive) |
| O=C(Cn1ccnc1[N+](=O)[O-])NCCO |  | -3.7% (inactive) |
| CCOC(=O)[C@H](CCc1ccccc1)N[C@@H](C)C(=O)N1CCC[C@H]1C(=O)O |  | -6.4% (inactive) |
| Cc1cccc(Nc2ccccc2C(=O)O)c1C | 5.01 µM (active) |  |
| O=C(O)COC(=O)Cc1ccccc1Nc1c(Cl)cccc1Cl |  | 3.1% (inactive) |
| Cc1cc(NC(=O)C2=C(O)c3ccccc3S(=O)(=O)N2C)no1 |  | -6.7% (inactive) |
| O=C(O)c1ccccc1C(=O)Nc1ccc(S(=O)(=O)Nc2nccs2)cc1 |  | -0.2% (inactive) |
| COc1ccc2cc(CCC(C)=O)ccc2c1 | 0.398 µM (active) |  |
| CC(=O)SC[C@@H](Cc1ccccc1)C(=O)NCC(=O)OCc1ccccc1 | 2.51 µM (active) |  |
| Cn1c([N+](=O)[O-])cnc1COC(N)=O |  | -4.5% (inactive) |
| NS(=O)(=O)c1ccc(C(=O)O)cc1 |  | -2.5% [at 11.4 µM] (inactive) |
| CCN(CC)CCc1nc(-c2ccccc2)no1 | 5.01 µM (active) |  |
| NC(N)=NS(=O)(=O)c1ccc(N)cc1 |  | 2% (inactive) |
| CC(=O)NS(=O)(=O)c1ccc(N)cc1 |  | 4.2% (inactive) |
| CC[N+](CC)(CC(=O)Nc1c(C)cccc1C)Cc1ccccc1 |  | -6.8% (inactive) |
| Cc1cc(C)nc(NS(=O)(=O)c2ccc(N)cc2)n1 |  | -4.9% (inactive) |
